This is a sample that favours compounds with a hit; in the whole collection about 20% have one here.
HCMV antiviral – qHTS Assay for inhibitors of the human cytomegalovirus (HCMV); HFF cells, HCMV-luciferase reporter, 72 h; stronger effect = lower value; AID 1259415, 2018; activity change, negative = inhibition, % at 57.5 µM; actives 4.5% (n = 410,000); in the data active means activity change below about -60%; inconclusive means no clear call, values can overlap the other calls; inactive means above about -39%
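Compounds were evaluated in HFFs infected with an HCMV luciferase reporter virus (MOI 1 PFU/cell). Luciferase in lysates collected 72 h post infection served as the replication measure.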
CHX counter – Cycloheximide Counterscreen for Small Molecule Inhibitors of Shiga Toxin. cell reporter, cycloheximide protein synthesis inhibition counterscreen. max response, %. actives 12% (n = 300,000); in the data active means max response mostly above about 13%, no sharp cut-off; inactive means mostly below about 14%; further: read at 38.3 µM for the half of the compounds with a filed dose
Pf growth 96h – Primary qHTS for delayed death inhibitors of the malarial parasite plastid, 96 hour incubation; P. falciparum luciferase reporter growth, 96 h; actives 6.9% (n = 320,000); Potency, µM (top dose mostly 28.7 µM), hits mostly inhibitors
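Erythrocytes infected with luciferase-expressing P. falciparum were dispensed at 2% hematocrit and 0.05% parasitemia (final), then incubated with compounds 96 hours at 37 C in 5% CO2. Luminescence after detection reagent addition reported growth.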
Shiga toxin inh – A qHTS for Small Molecule Inhibitors of Shiga Toxin. Vero cells, Shiga toxin protein synthesis inhibition reporter. inhibition, % at 38.7 µM. actives 9.2% (n = 290,000); in the data active means inhibition mostly above about 28%, no sharp cut-off; inactive means mostly below about 43%
Pf growth 48h – Primary qHTS for delayed death inhibitors of the malarial parasite plastid, 48 hour incubation | P. falciparum luciferase growth in erythrocytes, 48 h | Potency, µM (series often up to 28.7 µM), hits mostly inhibitors | actives 5.9% (n = 310,000)
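Luciferase-expressing P. falciparum in infected erythrocytes (2% hematocrit, 0.1% parasitemia final) in RPMI 1640/0.5% Albumax were exposed to compound for 48 hours at 37 C, 5% CO2; growth read as luminescence.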
Hits are given with their value. Unless noted, the call rests on the fitted dose curve; in most records, active means well fitted inhibition curve with a large enough effect; inconclusive means small, poorly fitted or top-dose-only effect, or another doubt; inactive means no such curve, though single readings can be large or run the other way.

Results for COc1cccc(C(=O)N(Cc2cc3cc(C)ccc3[nH]c2=O)CC2CCCO2)c1 (configuration not stated) ?
HCMV antiviral: inactive; CHX counter: inactive; Shiga toxin inh: inactive; Pf growth 48h: 9.3µM

What do the screens show for `CCCCCc1ccc(S(=O)(=O)NCCc2ccncc2)cc1`?
HCMV antiviral: inconclusive; CHX counter: inactive; Shiga toxin inh: inactive; Pf growth 48h: inactive

Results for O=C(COC(=O)c1cc([N+](=O)[O-])ccc1NCCO)c1ccccc1 ?
HCMV antiviral: inactive; CHX counter: inactive; Pf growth 96h: inactive; Shiga toxin inh: inactive; Pf growth 48h: inconclusive

How did O=c1c2ccc([N+](=O)[O-])cc2ncn1CCOc1ccccc1 do in these assays?
HCMV antiviral: inactive; CHX counter: 20; Pf growth 96h: inconclusive; Shiga toxin inh: 54; Pf growth 48h: inconclusive

How did CC(=O)Oc1ccc(C)cc1 do in these assays?
Pf growth 96h: inactive; Pf growth 48h: inactive

What do the screens show for `Cc1ccccc1OC(C)C(=O)Nc1ccc2c(c1)OCCO2` (configuration not stated)?
HCMV antiviral: inactive; CHX counter: 34; Pf growth 96h: inactive; Shiga toxin inh: inactive; Pf growth 48h: inactive

What do the screens show for `N#Cc1cccc(NC(=O)Cn2cnc(S(=O)(=O)N3CCCCC3)c2)c1`?
HCMV antiviral: inactive; CHX counter: inactive; Pf growth 96h: inactive; Shiga toxin inh: inactive; Pf growth 48h: inconclusive

Results for O=C(CN(Cc1ccc(F)cc1)C(=O)CCC(=O)Nc1nccs1)NCc1ccccc1 ?
HCMV antiviral: inactive; CHX counter: inactive; Pf growth 96h: inactive; Shiga toxin inh: inactive; Pf growth 48h: inactive

How did Cc1ccc(N/C=C/C(=O)c2ccco2)c(O)c1 do in these assays?
HCMV antiviral: inactive; CHX counter: 60; Pf growth 96h: inactive; Shiga toxin inh: 70; Pf growth 48h: inactive

What do the screens show for `CCC(CC)C(=O)Nc1cc([N+](=O)[O-])ccc1F`?
HCMV antiviral: inactive; CHX counter: inactive; Pf growth 96h: inconclusive; Shiga toxin inh: inactive; Pf growth 48h: inactive

How did COc1cccc(CNC(=O)c2ccc(Cn3c(SCc4ccccc4)nc4cccnc43)cc2)c1 do in these assays?
HCMV antiviral: inactive

What do the screens show for `COc1ccc(-c2noc(CCCC(=O)NC3CCCCC3)n2)cc1`?
HCMV antiviral: -72; CHX counter: inactive; Pf growth 96h: inactive; Shiga toxin inh: inactive; Pf growth 48h: inactive

What do the screens show for `CCOC(=O)c1sc(N2C(=O)c3oc4ccc(F)cc4c(=O)c3C2c2ccc(O)cc2)nc1C` (configuration not stated)?
HCMV antiviral: inactive

How did CCOC(=O)C1CCN(Cc2ccc(OC)c(OCc3ccccc3)c2)CC1 do in these assays?
HCMV antiviral: inactive; CHX counter: inactive; Pf growth 96h: 12µM; Shiga toxin inh: inactive; Pf growth 48h: inactive

Results for O=C(CN(c1ccc(F)cc1)S(=O)(=O)c1ccccc1)NC1CC2CCC1C2 (configuration not stated) ?
HCMV antiviral: inactive; CHX counter: inactive; Pf growth 96h: inconclusive; Shiga toxin inh: inactive; Pf growth 48h: inconclusive

What do the screens show for `C=CCc1ccc(OCC(O)CN2CCc3ccccc3C2)c(OC)c1` (configuration not stated)?
HCMV antiviral: inactive; CHX counter: inactive; Pf growth 96h: inconclusive; Shiga toxin inh: inactive; Pf growth 48h: inconclusive

How did CC(=O)N1CCOc2cc(S(=O)(=O)NCc3ccc(C)cc3)c(Cl)cc21 do in these assays?
HCMV antiviral: inactive

What do the screens show for `NC(=O)NNc1ccccc1`?
CHX counter: inactive; Pf growth 96h: inactive; Shiga toxin inh: inactive; Pf growth 48h: inactive

How did Cc1cc(Nc2ccc3c(c2)OCCO3)c2cc(Cl)ccc2n1 do in these assays?
HCMV antiviral: -93.4; CHX counter: 68.4; Pf growth 96h: inactive; Shiga toxin inh: 78.7; Pf growth 48h: 7.38µM

Results for O=c1[nH]c(C2CCN(S(=O)(=O)c3ccccc3F)CC2)nc2c1nnn2Cc1ccc(OC(F)(F)F)cc1 ?
HCMV antiviral: inactive; CHX counter: inactive; Pf growth 96h: inconclusive; Shiga toxin inh: inactive; Pf growth 48h: inconclusive

How did COc1cccc(-c2noc(CCCC(=O)NC3CCCC3)n2)c1 do in these assays?
HCMV antiviral: inactive; CHX counter: 15; Pf growth 96h: 2.3µM; Shiga toxin inh: inactive; Pf growth 48h: inactive

How did Cc1ccc2c(c1)N(C(=O)N1CCC(C(=O)NC3CCCCCC3)CC1)CC(C)O2 (configuration not stated) do in these assays?
HCMV antiviral: inactive

Results for COc1ccc(NC(=O)C(Cl)=C(Cl)Cl)cn1 ?
HCMV antiviral: inactive; CHX counter: 22.6; Pf growth 96h: inconclusive; Shiga toxin inh: inactive; Pf growth 48h: inconclusive

Results for C/C(=N\NC(=O)COc1ccc(C)cc1C(C)C)c1ccc(-n2ccnc2)cc1 ?
HCMV antiviral: inactive; CHX counter: 17.0; Pf growth 96h: inconclusive; Shiga toxin inh: inactive; Pf growth 48h: inconclusive

How did O=C(COc1ccc(Cl)cc1Cl)Nc1ccccc1NS(=O)(=O)c1cccs1 do in these assays?
HCMV antiviral: inactive; CHX counter: 47.1; Pf growth 96h: inactive; Shiga toxin inh: 94.4; Pf growth 48h: inactive

What do the screens show for `O=C(CSC1=NCCS1)Nc1cccc(F)c1`?
HCMV antiviral: inactive; CHX counter: inactive; Pf growth 96h: inactive; Shiga toxin inh: inactive; Pf growth 48h: inactive

Results for CCOC(=O)C1=C(N)Oc2c(oc(CO)cc2=O)C1c1ccccc1 (configuration not stated) ?
HCMV antiviral: inactive; CHX counter: inactive; Pf growth 96h: inconclusive; Shiga toxin inh: inactive; Pf growth 48h: inactive

Results for CCNS(=O)(=O)c1ccc(NC(=S)NCC2CCCO2)cc1 (configuration not stated) ?
HCMV antiviral: inactive; CHX counter: inactive; Pf growth 96h: inconclusive; Shiga toxin inh: inactive; Pf growth 48h: inactive

Results for COc1ccc(Cl)cc1NC(=O)CN(C)C(=O)c1cc2c(F)cccc2s1 ?
HCMV antiviral: inactive; Pf growth 96h: inconclusive; Pf growth 48h: 7.4µM

What do the screens show for `Cc1cc(C)c2c(=O)n3c(nc2c1)C(Cc1ccccc1)NC(=O)c1cc2ccccc2cc1-3` (configuration not stated)?
HCMV antiviral: -71.9

How did CC(=O)NC12CC3CC(C1)CC(C(=O)Nc1nc4ccc(F)cc4s1)(C3)C2 do in these assays?
HCMV antiviral: inactive; CHX counter: 45.0; Pf growth 96h: inactive; Shiga toxin inh: 70.7; Pf growth 48h: inactive

What do the screens show for `COc1ccc(-c2cc(C3CCN(c4ccc(C(C)=O)cc4[N+](=O)[O-])CC3)[nH]n2)cc1`?
HCMV antiviral: -98; CHX counter: inactive; Pf growth 96h: inconclusive; Shiga toxin inh: inactive; Pf growth 48h: inconclusive

Results for O=S(=O)(c1ccccc1)N1CCN(c2ccccc2)CC1 ?
HCMV antiviral: inactive; CHX counter: inactive; Pf growth 96h: inactive; Shiga toxin inh: inactive; Pf growth 48h: inactive

Results for O=C(c1ccc([N+](=O)[O-])s1)N1CCN(c2ccccc2)CC1 ?
HCMV antiviral: -96; CHX counter: inactive; Pf growth 96h: inconclusive; Shiga toxin inh: inactive; Pf growth 48h: inactive

Results for Cc1ccc(-c2nnc(Nc3ccc4c(c3)OCO4)c3ccccc23)cc1S(=O)(=O)NC(C)C ?
HCMV antiviral: -92; CHX counter: inactive; Pf growth 96h: inconclusive; Shiga toxin inh: inactive; Pf growth 48h: 2.9µM
